Compound activity: PubChem, National Center for Advancing Translational Sciences (NCATS)
Cruzain inh Det = blocks cruzain activity in presence of Triton detergent; AID 1478; Potency, µM, for inactives: max response, negative = inhibition, hits mostly inhibitors; purified cruzain, Z-FR-AMC fluorescence, 0.01% Triton; 0.43% of 200,000 active; P25779;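 note: plate controls were neutral wells for no effect and buffer without enzyme for full effect; nearly all actives have a fitted effect of over 40% in size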
Target sequence (P25779 123-467 limits assumed): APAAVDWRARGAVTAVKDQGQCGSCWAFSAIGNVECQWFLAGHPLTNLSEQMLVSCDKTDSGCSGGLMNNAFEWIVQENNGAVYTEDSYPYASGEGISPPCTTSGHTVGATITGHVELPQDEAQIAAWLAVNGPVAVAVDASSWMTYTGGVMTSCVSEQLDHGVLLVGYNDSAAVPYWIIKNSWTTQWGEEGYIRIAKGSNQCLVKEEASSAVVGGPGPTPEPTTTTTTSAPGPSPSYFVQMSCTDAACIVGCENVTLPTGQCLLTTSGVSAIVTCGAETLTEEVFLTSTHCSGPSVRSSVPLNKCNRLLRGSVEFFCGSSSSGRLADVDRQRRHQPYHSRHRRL
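Enzyme 1.5 nM, Z-FR-AMC 2 uM, NaOAc 100 mM pH 5.5, DTT 5 mM, Triton X-100 0.01%; 15 min RT compound preincubation; kinetic ex360/em450, 60 s delta.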
Giardia FBPA inh-1 = Giardia lamblia aldolase inhibition. Potency, µM (highest dose often 59.6 µM), without a hit: top-dose activity, negative = inhibition, usual class: inhibitors. A8B2U2. AID 2451. 0.71% of 290,000 active. purified Giardia FBPA; note: nearly all actives have a fitted effect of over 55% in size
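40 nM FBPA preincubated 10 min at RT with compound (up to 57.5 uM final), then substrate plus GAPDH/TPI/NAD/arsenate coupling and diaphorase/resazurin added. Fluorescence read after 20 min at RT, 525/598 nm.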
Cruzain noTriton = cruzain (T. cruzi) inhibition without detergent | P25779 | purified cruzain, Z-FR-AMC fluorescence, no detergent | Potency, µM, for inactives: max response, negative = inhibition, actives largely listed as inhibitors | 2.3% of 200,000 active | AID 1476;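 note: plate controls were enzyme without inhibitor for no effect and buffer without enzyme for full effect; nearly all actives have a fitted effect of over 40% in size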
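Detergent-free condition (0.00005% Triton X-100) in acetate buffer pH 5.5 with DTT. 1.5 nM enzyme and compound were pre-mixed 15 min, then 2 uM Z-FR-AMC substrate added; reaction progress from fluorescence change between first and third reads (60 s).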
Giardia growth = blocks growth of Giardia lamblia trophozoites; shares compounds with Giardia FBPA inh-1; Giardia lamblia trophozoite growth inhibition; Potency, µM (top dose mostly 57.5 µM), without a hit: at the top dose activity change, negative = inhibition, hits mostly inhibitors; 5% of 1,500 active; AID 2785;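 note: trophozoites exposed to compound for 48 h at 37 °C; nearly all actives have a fitted effect of over 70% in size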
Mammalian tox = counter-screen for Giardia aldolase inhibitors: mammalian cell toxicity; shares compounds with Giardia FBPA inh-1; mammalian cell viability counter-screen, qHTS; Potency, µM (series often up to 57.5 µM), inactives show top-dose viability change, negative = toxicity, most hits filed as inhibitors; 4% of 1,500 active; AID 2786;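 note: Chinese hamster ovary cells used as mammalian cytotoxicity surrogate; viability measured as cellular ATP by luminescence; compound exposure lasted 48 h before reading; nearly all actives have a fitted effect of over 60% in size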
Giardia FBPA inh-2 = confirmation of Giardia fructose-bisphosphate aldolase inhibitors | shares compounds with Giardia FBPA inh-1 | Potency, µM (series often up to 57.5 µM), inactives show top-dose activity change, negative = inhibition, actives largely listed as inhibitors | 5% of 1,500 active | purified Giardia aldolase enzyme activity, qHTS; note: nearly all actives have a fitted effect of over 45% in size
Rabbit aldolase = blocks rabbit muscle aldolase in Giardia aldolase selectivity test | shares compounds with Giardia FBPA inh-1 | Rabbit muscle FBPA enzyme inhibition, selectivity counter-screen | Potency, µM (series often up to 57.5 µM), inactives show at the highest dose activity, negative = inhibition, actives largely listed as inhibitors | 4% of 1,500 active; note: nearly all actives have a fitted effect of over 60% in size
Target sequence (P00883 whole entry, looked up): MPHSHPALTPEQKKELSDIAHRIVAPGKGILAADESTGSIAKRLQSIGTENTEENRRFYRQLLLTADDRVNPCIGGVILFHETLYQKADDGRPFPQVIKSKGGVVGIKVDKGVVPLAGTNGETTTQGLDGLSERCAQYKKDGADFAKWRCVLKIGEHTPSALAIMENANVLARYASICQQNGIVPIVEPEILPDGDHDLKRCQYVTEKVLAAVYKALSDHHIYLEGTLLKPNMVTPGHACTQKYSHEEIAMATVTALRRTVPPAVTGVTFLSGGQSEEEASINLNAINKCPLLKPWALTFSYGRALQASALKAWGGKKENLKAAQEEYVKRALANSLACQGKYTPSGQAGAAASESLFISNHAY
GAPDH coupling = GAPDH inhibition flagged for Giardia aldolase hits. shares compounds with Giardia FBPA inh-1. GAPDH coupling enzyme counterscreen, biochemical, qHTS. Potency, µM (highest dose often 57.5 µM), inactives show top-dose activity change, negative = inhibition, most hits filed as inhibitors. 6% of 1,500 active; note: nearly all actives have a fitted effect of over 55% in size
* = called active by the depositor; u = inconclusive; x = not tested or not shown; [ ] = dose if it differs, or a comment. The sample as a whole holds a higher share of hits than the screen did. Calls come from the whole dose curve; as a rule, active = well fitted curve in the direction sought with a large enough effect; inconclusive = small, poorly fitted or top-dose-only effect, or another doubt; inactive = no such curve, though single readings can be large; an effect the other way counts as inactive or inconclusive. Unless noted, % is set by controls: 0 for no effect and ±100 for the full control effect; potency is the fitted concentration of half-maximal effect.

SMILES | Cruzain inh Det | Giardia FBPA inh-1 | Cruzain noTriton | Giardia growth | Mammalian tox | Giardia FBPA inh-2 | Rabbit aldolase | GAPDH coupling
COc1ccc2cc3cc(C(=O)NCCN4CCN(Cc5ccccc5)CC4)oc3nc2c1 | u | -19% | -30% | x | x | x | x | x
O=C(/C=C/c1ccc2c(c1)OCO2)Nc1nc2ccccc2s1 | -1% | 1% | -11% | x | x | x | x | x
CC(C)[C@@H]1NC(=O)c2cc([N+](=O)[O-])cc(I)c2NCC[C@@H](C(N)=O)NC(=O)[C@H](CO)NC1=O | -11% | -4% | u | x | x | x | x | x
CC(C)c1ccc(NC(=O)CN2C(=O)COc3ccc(S(=O)(=O)N4CCCCCC4)cc32)cc1 | 4% | x | -26% | x | x | x | x | x
O=C(Cn1ncc2c3ccccc3n(Cc3cccc(Cl)c3)c2c1=O)Nc1ccc(F)cc1F | -8% | x | -4% | x | x | x | x | x
Cc1[nH]c2c(ccc3cccnc32)c1C | x | -14% | x | x | x | x | x | x
CCOc1ccc(CNC(=O)c2c(C)nn(-c3ccc(F)cc3)c2-n2cccc2)cc1 | -3% | x | u | x | x | x | x | x
COc1ccc(Br)cc1CN1CCN(C(=O)c2ccc(F)cc2)CC1 | x | 16µM* | x | 4% | -11% | 5% | 12% | -7%
CN1CCN(S(=O)(=O)c2cccc(C(=O)Nc3nc(-c4ccccc4)cs3)c2)CC1 | -11% | -3% | -6% | x | x | x | x | x
NC(=S)NNc1ccnc2cc(Cl)ccc12 | x | 16µM* | x | u | -4% | -4% | -3% | 15%
Cc1ccc(C(c2sc3nc(-c4ccco4)nn3c2O)N2CCC3(CC2)OCCO3)cc1 (stereo not drawn) | -2% | x | u | x | x | x | x | x
CN(C)C(CNC(C(=O)Nc1ccc([N+](=O)[O-])cc1Br)c1ccccc1)c1ccccc1 (stereo not drawn) | x | 20µM* | x | -12%[10.4 µM] | -20% | 1% | -4% | 2%
COc1cc(NS(=O)(=O)c2ccc(NC(=S)NC(=O)/C=C/c3ccc(F)cc3)cc2)ncn1 | x | -13% | x | x | x | x | x | x
O=C(N/N=C/c1ccncc1)c1nc2ccccc2c(=O)[nH]1 | x | 11µM* | x | 11% | 24% | -9% | -17% | 0%
CC(C)(C)N(CC#CCC(O)(c1ccccc1)c1ccccc1)CCO | x | 20µM* | x | -6% | -3% | -2% | 12% | 9%
CC(C)(C)c1cc(C(=O)CCN2CCOCC2)cc(C(C)(C)C)c1O | x | -7% | x | x | x | x | x | x
CCNC(=O)COc1ccc(Br)cc1Cl | 8% | 0% | 14% | x | x | x | x | x
CCNc1cc(N2CCN(C)CC2)ccc1[N+](=O)[O-] | x | -8% | x | x | x | x | x | x
CCCCCn1c(=O)[nH]c2cc(C(=O)N3CCN(c4cccc(Cl)c4)CC3)ccc2c1=O | -4% | x | 7% | x | x | x | x | x
CCc1nn(C)c(-c2n[nH]c(=S)n2N)c1Cl | 4% | u | 0% | x | x | x | x | x
COc1ccccc1Cn1ccn(Cc2ccc(C)cc2)c(=O)c1=O | -6% | x | u | x | x | x | x | x
NC(=O)c1ccc(-n2nnnc2SCC(=O)c2ccc(O)c(O)c2)cc1 | x | -5% | x | x | x | x | x | x
COc1ccc(-n2c(=O)c3c4c(sc3n(Cc3ccc(F)cc3)c2=O)CCCC4)c(OC)c1 | -3% | x | -5% | x | x | x | x | x
Cn1c(=O)cc(C(=O)N/N=C/c2ccc(F)cc2)[nH]c1=O | x | 16µM* | x | 122% | 14% | 5% | -7% | 6%
COc1cccc(-c2nnc3n2N=C(c2c(OC)cccc2OC)CS3)c1 | x | 17% | x | x | x | x | x | x
SMILES | Cruzain inh Det | Giardia FBPA inh-1 | Cruzain noTriton | Giardia growth | Mammalian tox | Giardia FBPA inh-2 | Rabbit aldolase | GAPDH coupling
Cc1cc(C)nc(SCC(=O)c2ccc(O)c(O)c2)n1 | x | 11µM* | x | -25% | 9% | -21% | -16% | -12%
COc1ccccc1Nc1ncc2c(n1)CCN(CC(C)C)C2 | -2% | x | -9% | x | x | x | x | x
CC(=O)N1c2ccc(S(=O)(=O)N3CCCCCC3)cc2CC1C(=O)NCc1ccccc1 (stereo not drawn) | 1% | x | 1% | x | x | x | x | x
COc1ccc(-c2nnc(NC(=O)c3ccccc3C)o2)cc1 | x | 16µM* | x | u | -15% | -1% | -6% | -10%
O=C(O)c1cccnc1C(=O)O | 6% | 0.63µM* | -4% | 9%[38.3 µM] | -3% | -6% | -6% | -5%
CC(C)CO/N=C1/[C@H]2O[C@@H]2[C@@H](O)[C@H]2[C@H]1CCn1c(=O)n(-c3ccccc3)c(=O)n12 | x | 6%[12.9 µM] | x | x | x | x | x | x
CCOc1ccc2nc(NC(=O)CN3CCOCC3)sc2c1 | x | -3% | x | x | x | x | x | x
COc1cccc(NC(=S)NC(=O)c2cccnc2)c1 | x | 3.5µM* | x | -58%[38.3 µM] | -10% | 0% | -4% | 2%
CC(=O)c1ccc(N2CCN(C(=O)c3cc4c(s3)-c3ccccc3OC4)CC2)cc1 | -2% | x | 5% | x | x | x | x | x
COCCNc1ncnc2ccc(-c3ccccc3C)cc12 | 2% | -6% | 8% | x | x | x | x | x
COCCNC(=S)N/N=C1\CC(C)CC(C)(C)C1 (stereo not drawn) | x | 18µM* | x | 40% | -1% | 7% | 9% | 14%
COc1ccc2c3c([nH]c2c1)[C@H]1C[C@@H]2[C@@H](C[C@@H](O)[C@H](OC)[C@H]2C(=O)O)CN1CC3 | 3% | x | 3% | x | x | x | x | x
COc1ccccc1NC(=O)c1c(C)cc(C)nc1SCC(=O)Nc1ccc(C)cc1 | -6% | x | -6% | x | x | x | x | x
Cc1cc(C)cc(OCC(=O)Nc2ccc(CN3CCCCC3)cc2)c1 | x | 4% | x | x | x | x | x | x
COc1ccc([C@]23Cc4cc(OC)c(OC)cc4C(O2)C2=C(CC(C)(C)CC2=O)O3)cc1 | x | 8%[12.9 µM] | x | x | x | x | x | x
CC(C)Oc1cc(O)c2c(c1)OCC=C2CCC(=O)O | 1% | x | -6% | x | x | x | x | x
O=C(OCC(=O)N1CCCCC1)c1cc2ccccc2cc1O | -6% | -1% | -6% | x | x | x | x | x
COc1ccc(-n2c(=S)[nH]c3[nH]ncc3c2=O)cc1 | x | 18µM* | x | -11%[10.4 µM] | 7% | 1% | 3% | 10%
CCOC(=O)c1ccc(-n2c(CCC(=O)O)ccc2-c2ccc(Br)cc2)cc1 | -15% | x | 27% | x | x | x | x | x
COc1ccccc1CNc1ncnc2ccc(-c3cccc(C#N)c3)cc12 | -6% | 0% | 12% | x | x | x | x | x
CC1(C)CC(NC(=S)Nc2ccc(S(N)(=O)=O)cc2)CC(C)(C)N1 | x | 8.9µM* | x | 18%[38.3 µM] | -2% | -7% | -4% | -3%
COc1ccccc1OCC(=O)Nc1ccc(N2CCCCC2)cc1 | x | -5% | x | x | x | x | x | x
COc1ccc(/C=N\N2CCN(Cc3ccccc3Cl)CC2)cc1 | x | 16µM* | x | -12%[10.4 µM] | -11% | -1% | 6% | 6%
CCN(CC)c1ccc(C=C2C(=O)NC(=S)NC2=O)cc1 | x | 14µM* | x | 14µM* | 0% | -10% | -1% | 5%
CCCN1Cc2cccc(C(=O)Nc3cccc(C(=O)OCC)c3)c2C1=O | -3% | x | -5% | x | x | x | x | x
